Assay outcomes as filed in PubChem BioAssay.
The list is not random: actives were taken first. Their share in the collection is about 8%.
TSHR antagonist = antagonists of human thyroid stimulating hormone receptor. activity change, negative = inhibition, % at 11.5 µM. P16473. TSHR-expressing cells, TSH-stimulated cAMP HTRF, 2 h; active compounds read low. hit rate 0.2% among 330,000;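 active = activity change below a set negative limit, meaning inhibition stronger than a set level, cut at about -70% in these data; inconclusive = activity change between two set negative limits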
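Competitive HTRF cAMP read-out (cryptate anti-cAMP antibody, cAMP-d2; 30 min, room temperature) in freshly harvested TSHR cells. Compounds added before TSH at EC80 (4nM final), followed by 2 hours' incubation at 37 deg C.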
ELG1 DNA repair = blocks ELG1-dependent DNA repair in HEK293T cells; HEK293T ELG1-luciferase reporter, luminescence, 16 h; DNA damage induced by 5-fluorouridine; AID 504467; hit rate 2.3% among 330,000; Potency, µM (highest dose often 46.1 µM), for inactives: top-dose activity change, negative = inhibition, most hits filed as inhibitors; also: potency is read from the fitted curve at half-maximal effect; nearly all actives have a fitted effect of over 55% in size
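HEK293T cells expressing luciferase-tagged ELG1 (2,000/well) received 5-Fluorouridine plus compound or DMSO for 16 hr at 37 °C. Luciferase was read by ONE-Glo luminescence after 30 min at room temperature.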
Coupling enz = inhibits coupling enzyme system, counter-screen for aldolase hits. coupling enzyme system counterscreen, AmpLite Red fluorescence. activity change, negative = inhibition, % at 58.2 µM, hits read low. hit rate 0.67% among 290,000. AID 2472; in the data active = activity change below about -30%
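Fluorescence at 525 nm excitation and 598 nm emission measured inhibition of the coupled detection system without aldolase. Compounds (at 57.5 uM final) were preincubated 10 min at room temperature with coupling enzyme reagent before a 20 min substrate/AmpLite Red step.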
Gal4-VP16 FLuc = Gal4-VP16 reporter inhibition counter-screen. hit rate 3.5% among 310,000. Drosophila S2 Gal4-VP16 UAS-luciferase, luminescence, 20 h. Potency, µM (titrated, usually from 53.6 µM), without a hit: at the top dose activity, negative = inhibition, usual class: inhibitors;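 also: Gal4-VP16 expression switched on by copper sulfate through the metallothionein promoter; potency is read from the fitted curve at half-maximal effect; nearly all actives have a fitted effect of over 50% in size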
RORg inh = ROR gamma (mouse) transcription inhibition; P51450; hit rate 5.4% among 310,000; AID 2551; Potency, µM (highest dose often 53.6 µM), inactives show top-dose activity change, negative = inhibition, usual class: inhibitors; Drosophila S2 Gal4-RORgamma UAS-luciferase reporter, 20 h; also: potency is read from the fitted curve at half-maximal effect; nearly all actives have a fitted effect of over 60% in size
Target sequence (P51450 whole entry, looked up, the tested form may be a part): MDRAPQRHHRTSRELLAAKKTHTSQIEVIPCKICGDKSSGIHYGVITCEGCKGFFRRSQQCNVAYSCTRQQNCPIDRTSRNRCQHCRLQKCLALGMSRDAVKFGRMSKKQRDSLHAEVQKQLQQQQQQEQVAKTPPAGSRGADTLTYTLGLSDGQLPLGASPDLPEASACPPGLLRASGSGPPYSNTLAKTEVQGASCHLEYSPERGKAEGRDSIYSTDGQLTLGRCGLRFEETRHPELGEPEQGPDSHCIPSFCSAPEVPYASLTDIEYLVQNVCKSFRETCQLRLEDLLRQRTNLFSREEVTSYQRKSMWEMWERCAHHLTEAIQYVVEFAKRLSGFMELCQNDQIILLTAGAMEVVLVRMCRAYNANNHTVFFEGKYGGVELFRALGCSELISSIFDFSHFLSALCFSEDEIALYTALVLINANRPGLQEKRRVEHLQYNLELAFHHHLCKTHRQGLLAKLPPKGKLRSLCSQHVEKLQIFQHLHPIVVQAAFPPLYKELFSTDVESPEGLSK
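Luminescence from a UAS-regulated Photinus luciferase reporter in stably transfected Drosophila Schneider cells is measured; decreased signal marks ROR gamma inhibition. Fusion expression is induced by 700 uM copper sulfate for 20 hr.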
An asterisk follows results filed as active; ? = inconclusive; · = not tested or not shown; [ ] = dose if it differs, or a comment. Unless noted, calls follow the shape of the dose curve; as a rule, active = well fitted curve in the direction sought with a large enough effect; inconclusive = small, poorly fitted or top-dose-only effect, or another doubt; inactive = no such curve, though single readings can be large; an effect the other way counts as inactive or inconclusive. % is scaled to controls: 0 for no effect and ±100 for the full control effect.

SMILES	TSHR antagonist	ELG1 DNA repair	Coupling enz	Gal4-VP16 FLuc	RORg inh
CC1CCCCC1NC(=S)NC(=O)c1sc2ccccc2c1Cl (stereo unspecified)	-12	26%	-8	6%	-9%
O=c1cc(Cl)[nH]c(=O)n1Cc1ccccc1	-5	-14%	7	-5%	18%
CCOc1ccc(-c2csc(NC(=O)CSC3=NC(=O)CN3C(C)=O)n2)c2ccccc12	?	?	-1	7.9µM*	11µM*
COc1ccc(S(=O)(=O)NNC(=O)c2cc3cc4ccccc4nc3s2)cc1	-4	-3%	20	22µM*	?
CCn1c(/C=C/c2cc[n+](C)cc2)nc2ccccc21	8	-5%	-2	2%	-29%
Cc1ccc(CNC(=S)Nc2ccc(NS(=O)(=O)c3ccc(C)cc3)cc2)cc1	-5	?	·	?	?
Cc1cccc(NC(=S)Nc2cccc(C)n2)n1	1	4%	1	6.3µM*	?
COc1ccc(-c2oc3ccc(C)cc3c(=O)c2O)cc1OC	·	·	2	?	5µM*
O=C(Nc1cccnc1)C(Cc1ccccc1)n1cccc1 (stereo unspecified)	5	0%	2	1%	1%
Cc1ccc(C(=O)NCCc2ccccc2)cc1S(=O)(=O)N1CCOCC1	-6	?	·	·	·
CN(CC(=O)Nc1ccccc1N1CCOCC1)S(=O)(=O)c1ccc(Cl)cc1	-7	26µM*	0	-2%	15%
O=C(Nc1ccc(-c2nc3ccccc3o2)c(O)c1)c1cc(-n2cnnc2)ccc1Cl	-7	21µM*	0	?	8.9µM*
C/C(=N\NC(=S)NC(C)C)c1ccccc1OC(F)F	0	-8%	-4	5.6µM*	1.8µM*
O=C(NCCc1c[nH]c2ccccc12)C(=O)NCC1OCCN1S(=O)(=O)c1ccccc1 (stereo unspecified)	6	-16%	1	-10%	35%
COc1cc(C#N)ccc1OC(=O)Cc1cc(OC)c(OC)c(OC)c1	2	1%	1	-14%	12%
CC(C)=CCc1c2c(c3occ(-c4ccc(O)c(O)c4)c(=O)c3c1O)C=CC(C)(C)O2	·	·	-11	?	?
Cc1cc(C)n(-c2cc(N3CCN(C(=O)c4ccc(C(C)(C)C)cc4)CC3)ccc2[N+](=O)[O-])n1	-12	?	0	-16%	?
Cc1cccc(C(=O)NC(=S)Nc2cccc3nc(C)ccc23)c1	-12	6%	-1	10µM*	7.1µM*
CCOc1ccc(OCCOC(=O)CN2C(=O)NC3(CCCC3)C2=O)cc1	-7	6%	·	·	·
Clc1ccc(-c2cnc3n2CCC3)cc1	-7	?	0	-6%	18µM*
Cc1c(C(=O)N/N=C/c2ccc(Cl)cc2)[nH]c2ccc(Cl)cc12	-1	1%	-1	11µM*	11µM*
O=C(NC(=S)NNC(=O)[C@H]1C[C@@H]1c1ccccc1)c1cccc(F)c1	7	?	1	?	11µM*
COc1cc(NC(=S)NCCCN2CCOCC2)c(OC)cc1Cl	0	-21%	3	5%	-23%
CCOC(=O)CCN1C(=O)[C@H]2[C@H]3[C@H](O)[C@H](O)C/C(=N/OCC(C)C)[C@H]3CC[C@@H]2C1=O	·	·	0	-6%[10 µM]	-13%[10 µM]
COCCCNC(=O)CSc1nc2cc(C(=O)NCCOC)ccc2c(=O)n1Cc1ccc2c(c1)OCO2	3	-6%	4	-9%	4%
O=C(Nc1ccc2c(c1)CCC2)c1cc(S(=O)(=O)Nc2ccc(F)cc2)c(Cl)cc1Cl	-76*	?	-11	6.3µM*	?
CCc1ccc2[nH]c(=O)c(C(c3nnnn3CC3CCCO3)N3CCCc4ccccc43)cc2c1 (stereo unspecified)	1	-2%	-31*	4%	-5%
CC1=NN(C(=O)c2cccnc2)C(O)(C(F)(F)F)C1 (stereo unspecified)	5	7%	0	13µM*	7.9µM*
CCCCOc1ccc(C(=O)NC(=S)Nc2ccc(CN3CCOCC3)cc2)cc1	-3	-17%	-1	1%	?
CC(=O)c1nnn(-c2cccc([N+](=O)[O-])c2)c1C	3	16%	-38*	23%	?
